This is an account of results in PubChem BioAssay (NCATS).

Experiment [1] can be described thus: Cell Viability - NIH 3T3 (AID 541).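 Note: cells exposed to compound for 40 hours; plate controls were DMSO alone for no effect and tamoxifen positive control for full effect; nearly all actives have a fitted effect of over 25% in size.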 To be noted: NIH 3T3 cell viability, qHTS; activity change, negative = cytotoxicity: at 92.2 µM (top of the series). An outline of the steps: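 Intracellular ATP (CellTiter-Glo luminescence, 20 min at room temperature) measured after 40 hr compound exposure at 37 °C of 1000 NIH 3T3 mouse fibroblasts/well in complete medium; AC50 derived by Hill-equation modelling of qHTS concentration-response curves.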
For orientation: In qHTS, concentration-response curves come from the screen itself.

Experiment [2] in a line: Cell Viability - H-4-II-E (AID 543).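 Note: cells exposed to compound for 40 hours; % is set by controls: 0 for no effect and ±100 for the full control effect; nearly all actives have a fitted effect of over 35% in size.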 An outline of the steps: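 CellTiter-Glo luminescence (intracellular ATP) measured after 40 h compound exposure at 37 °C in H-4-II-E rat hepatoma cells seeded at 1500/well. Values are AC50s fitted with the standard Hill equation.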
Experiment [3] can be described thus: Cellular Toxicity (caspase-3) Jurkat (AID 655).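 Note: cells exposed to compound for 16 h at 37 °C before reading.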 The following applies: Jurkat caspase-3 activation, luminescence; caspase-3 activation: at 92.2 µM (top of the series), DMSO = 0%, tamoxifen = 100%. The gist of the method: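 Jurkat cells (5000/well) in complete medium were treated with compounds for 16 hr at 37 °C, then Caspase-Glo 3/7 luminescence was read after 20 min at room temperature. Data normalized to DMSO (basal) and 100 uM tamoxifen (100%); AC50 from Hill fit.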

Experiment [4] can be described thus: Cellular Toxicity (caspase-3) BJ (AID 658).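 Note: 0% = DMSO basal and 100% = 10 µM staurosporine.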 An outline of the steps: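 Plated BJ cells (1000/well) rested 5 hr, received compound for 16 hr at 37 °C, then Caspase-Glo 3/7 reagent for 1 hr at room temperature before luminescence reading.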
Experiment [5] in a line: MultiTox-Fluor Cytotoxicity Assay - LYMP1-003 - Dead Cells (AID 961). Note: nearly all actives have a fitted effect of over 70% in size. The gist of the method:
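Dead-cell protease release, detected as bis-AAF-R110 fluorescence at 485/520 nm, was measured in LYMP1-003 cells after 16 h compound treatment at 37 C. AC50 values came from Hill-modeled qHTS curves normalized to DMSO (0%) and 15 uM tetraoctylammonium bromide (100%).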

Experiment [6] in a line: Cell Viability - LYMP1-003 - Assay at 40 hr (AID 964). Note: % is set by controls: 0 for no effect and ±100 for the full control effect; nearly all actives have a fitted effect of over 60% in size. An outline of the steps: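 Viability is taken as cellular ATP, read by CellTiter-Glo luminescence after 40 h of compound exposure at 37 C. Cells: human lymphoblastoid line LYMP1-003 at 2500/well; AC50 values derived by Hill-equation fitting of concentration-response data.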
A short description of experiment [7]: Cell Viability - LYMP2-021 (AID 974). Note: % is set by controls: 0 for no effect and ±100 for the full control effect; nearly all actives have a fitted effect of over 55% in size. The gist of the method: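 AC50 values come from Hill-equation fits to CellTiter-Glo luminescence (ATP content), read after 24 hour compound exposure at 37 C of 2500 LYMP2-021 lymphoblastoid cells/well; tetraoctylammonium bromide as positive control.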
The nature of experiment [8]: Cell Viability - LYMP2-023 (AID 975).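 Note: cellular ATP measured by luciferase luminescence as viability proxy; plate controls were DMSO only for no effect and 92 µM tetraoctylammonium bromide control for full effect; nearly all actives have a fitted effect of over 55% in size.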 An outline of the steps: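 Intracellular ATP, read by CellTiter-Glo luminescence, reports viability after 24 hr compound exposure at 37 C. 2500 lymphoblastoid cells/well (LYMP2-023) seeded 5 hr beforehand; Hill fits give AC50; positive control tetraoctylammonium bromide.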
A short description of experiment [9]: Cell Viability - LYMP2-018 (AID 985).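 Note: plate controls were DMSO only for no effect and tetraoctylammonium bromide at 92 µM for full effect; nearly all actives have a fitted effect of over 50% in size.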 The gist of the method:
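Viability read as CellTiter-Glo luminescence (cellular ATP) after 24 hr compound exposure at 37 C of 2500 LYMP2-018 lymphoblastoid cells/well, pre-plated 5 hr. Hill-equation modelling gave AC50.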

Experiment [10] is described as follows: Cell Viability - LYMP2-020 (AID 986).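 Note: plate controls were DMSO only for no effect and tetraoctylammonium bromide at 92 µM for full effect; nearly all actives have a fitted effect of over 55% in size.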 The gist of the method: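 Cytotoxicity in qHTS format: luminescent ATP readout from CellTiter-Glo after 24 h compound exposure at 37 C in complete medium. LYMP2-020 lymphoblastoid cells were seeded at 2500/well; concentration-response data fitted to the Hill equation for AC50.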
Experiment [11] concerns the target Thyroid hormone receptor beta (Homo sapiens) (UniProt P10828). As to the kind of experiment: qHTS assay for small molecule antagonists of thyroid hormone receptor beta signaling (AID 588547; active = well fitted inhibition curve with a large enough effect in the signal ratio, with a control signal flat, not every such curve was filed as active; the % refers to the signal ratio;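 note: cells stimulated with 0.4 nM T3 agonist during compound exposure; % is set by controls: 0 for no effect and ±100 for the full control effect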). The following applies: TR-UAS-bla HEK293, beta-lactamase ratio, antagonist mode, 18 h. The gist of the method:
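TR-UAS-bla GripTite HEK293 cells in 2% charcoal/dextran FBS medium were preincubated 4 h at 37 C, given compound (0.59 nM to 92 uM) plus 0.4 nM T3 (final) for 18 h, then CCF4 for 2 h at RT; Hill fit gave IC50.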

Experiment [12] concerns the target Nuclear receptor ROR-gamma (Homo sapiens) (UniProt P51449). In words: qHTS assay for small molecule antagonists of the retinoid-related orphan receptor gamma (ROR-gamma) signaling pathway (AID 651802).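 Note: CHO cells with doxycycline-induced ROR-gamma expression; luciferase reporter luminescence driven by ROR response element; % is set by controls: 0 for no effect and ±100 for the full control effect; nearly all actives have a fitted effect of over 60% in size.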 An outline of the steps:
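Luminescence (One-Glo, 30 min RT) measured 16 h after compound addition and doxycycline induction at 37C. Reporter: RORE-luciferase under TET-inducible ROR-gamma in CHO cells.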

The nature of experiment [13]: qHTS assay for small molecule agonists of the antioxidant response element (ARE) signaling pathway measured by Nrf2-dependant transcriptional activity (AID 720636; active = well fitted curve in the direction sought with a large enough effect in the repeat runs; an effect the other way counts as inactive or inconclusive;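 note: HepG2 cells with an ARE-driven luciferase reporter; % of control where 0% means no effect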). An outline of the steps: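 Attachment 6 hr at 37 C, then compound versus DMSO vehicle for 16 hr in ARE-luc HepG2 cells (1% dialyzed FBS); luminescence recorded 30 min after ONE-Glo addition at room temperature.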

Experiment [14] in a line: qHTS assay for small molecule activators of the human pregnane X receptor (PXR) signaling pathway (AID 720659; call rule not given here; note: 0% is about no effect).
A short description of experiment [15]: Cell Viability - LYMP2-010 (AID 981). Note: % is set by controls: 0 for no effect and ±100 for the full control effect; nearly all actives have a fitted effect of over 55% in size. An outline of the steps:
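CellTiter-Glo ATP luminescence measured cytotoxicity after 24 h compound exposure at 37 C. LYMP2-010 cells were seeded at 2500/well, with tetraoctylammonium bromide as control; concentration-response curves gave AC50 values by the Hill equation.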

The nature of experiment [16]: Cell Viability - LYMP2-022 (AID 987). An outline of the steps: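 Cytotoxicity read as decreased cellular ATP (CellTiter-Glo luminescence, 30 min room temperature) after 24 hours compound exposure of 2500 lymphoblastoid LYMP2-022 cells/well at 37 C. Concentration-response data fitted with standard Hill equation for AC50.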
Experiment [17] addresses Voltage-gated inwardly rectifying potassium channel KCNH2 (Homo sapiens) (UniProt Q12809). As to the kind of experiment: qHTS Assay for Small Molecule Inhibitors of the Human hERG Channel Activity (AID 588834).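 Note: lower thallium flux fluorescence means stronger hERG block; nearly all actives have a fitted effect of over 50% in size.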 Note: potency is the fitted concentration of half-maximal effect. The gist of the method:
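In hERG-transduced U2OS cells, dye-loaded for 1 hr at room temperature in dark, test compounds incubated 10 min at 37 °C before thallium stimulation. AC50 values derived by Hill modelling of concentration-response.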

Experiment [18] is described as follows: qHTS assay for small molecule activators of the nuclear factor-kappa B (NF-kB) signaling pathway (AID 651749; active = well fitted activation curve with a large enough effect in the signal ratio; the % refers to the signal ratio; note: % of control where 0% means no effect). To be noted: NF-kB-bla ME-180 cells, beta-lactamase FRET ratio, 16 h; stronger effect = higher value. An outline of the steps: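 Human ME-180 cervical cells with an NF-kB-bla construct; compounds added via 23 nL pin transfer, DMSO as vehicle; incubation 16 hr. Reporter activity measured by FRET disruption.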

A short description of experiment [19]: Cell Viability - LYMP2-006 (AID 978). Note: % is set by controls: 0 for no effect and ±100 for the full control effect; nearly all actives have a fitted effect of over 60% in size. The gist of the method:
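Human lymphoblastoid cells, 2500 per well, were preincubated 5 hr at 37 C, then exposed to compounds for 24 hr at 37 C in complete medium. Viability was read as intracellular ATP by CellTiter-Glo luminescence; AC50 from Hill-equation fits of qHTS concentration-response data.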

The target in experiment [20] is Thyroid hormone receptor beta (Homo sapiens) (UniProt P10828). As to the kind of experiment: qHTS assay for small molecule agonists of thyroid hormone receptor beta signaling (AID 588545; calls by dose curve;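 note: 0% = DMSO only and 100% = 10 nM T3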). An outline of the steps: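 Stimulation of a TR-driven beta-lactamase reporter was quantified in GripTite HEK 293 cells. Compound series ran for 18 hrs; curves were normalized to T3 and DMSO controls and fitted to yield EC50.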
Sequence of Thyroid hormone receptor beta (Homo sapiens) (P10828 whole entry, looked up): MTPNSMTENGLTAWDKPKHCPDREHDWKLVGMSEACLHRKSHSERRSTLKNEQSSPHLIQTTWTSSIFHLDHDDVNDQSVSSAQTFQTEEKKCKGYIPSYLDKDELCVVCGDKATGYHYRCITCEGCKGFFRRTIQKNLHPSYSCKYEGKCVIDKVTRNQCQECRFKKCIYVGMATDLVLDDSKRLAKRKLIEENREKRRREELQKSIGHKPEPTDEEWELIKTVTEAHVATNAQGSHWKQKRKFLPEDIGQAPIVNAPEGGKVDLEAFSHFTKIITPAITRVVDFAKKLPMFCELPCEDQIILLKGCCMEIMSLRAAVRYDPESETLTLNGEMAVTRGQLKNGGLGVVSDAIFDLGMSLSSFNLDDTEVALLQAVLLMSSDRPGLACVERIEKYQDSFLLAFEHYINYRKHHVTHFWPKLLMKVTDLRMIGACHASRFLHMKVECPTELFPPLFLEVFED

SMILES strings stand for the structures. A number with no mark means an inactive call. Inconclusive results are not listed. Calls of active or inactive are those of the source. Unless noted, calls come from the whole dose curve; as a rule, active = well fitted curve in the direction sought with a large enough effect; inconclusive = small, poorly fitted or top-dose-only effect, or another doubt; inactive = no such curve, though single readings can be large; an effect the other way counts as inactive or inconclusive.

Sequence of Nuclear receptor ROR-gamma (Homo sapiens) (P51449 whole entry, looked up): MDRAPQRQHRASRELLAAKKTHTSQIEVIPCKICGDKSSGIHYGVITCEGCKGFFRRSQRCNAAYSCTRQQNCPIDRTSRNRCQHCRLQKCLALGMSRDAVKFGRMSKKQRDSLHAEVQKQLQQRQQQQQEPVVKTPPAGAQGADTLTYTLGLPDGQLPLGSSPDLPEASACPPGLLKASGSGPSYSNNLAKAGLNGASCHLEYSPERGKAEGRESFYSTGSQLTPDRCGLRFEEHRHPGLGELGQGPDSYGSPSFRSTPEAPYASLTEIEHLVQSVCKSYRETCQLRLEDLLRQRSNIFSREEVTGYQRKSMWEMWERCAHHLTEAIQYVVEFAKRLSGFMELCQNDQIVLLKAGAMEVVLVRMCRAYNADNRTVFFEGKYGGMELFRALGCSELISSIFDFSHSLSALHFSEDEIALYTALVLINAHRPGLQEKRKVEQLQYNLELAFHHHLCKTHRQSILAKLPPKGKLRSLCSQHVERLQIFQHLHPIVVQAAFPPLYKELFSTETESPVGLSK
Sequence of Voltage-gated inwardly rectifying potassium channel KCNH2 (Homo sapiens) (Q12809 whole entry, looked up): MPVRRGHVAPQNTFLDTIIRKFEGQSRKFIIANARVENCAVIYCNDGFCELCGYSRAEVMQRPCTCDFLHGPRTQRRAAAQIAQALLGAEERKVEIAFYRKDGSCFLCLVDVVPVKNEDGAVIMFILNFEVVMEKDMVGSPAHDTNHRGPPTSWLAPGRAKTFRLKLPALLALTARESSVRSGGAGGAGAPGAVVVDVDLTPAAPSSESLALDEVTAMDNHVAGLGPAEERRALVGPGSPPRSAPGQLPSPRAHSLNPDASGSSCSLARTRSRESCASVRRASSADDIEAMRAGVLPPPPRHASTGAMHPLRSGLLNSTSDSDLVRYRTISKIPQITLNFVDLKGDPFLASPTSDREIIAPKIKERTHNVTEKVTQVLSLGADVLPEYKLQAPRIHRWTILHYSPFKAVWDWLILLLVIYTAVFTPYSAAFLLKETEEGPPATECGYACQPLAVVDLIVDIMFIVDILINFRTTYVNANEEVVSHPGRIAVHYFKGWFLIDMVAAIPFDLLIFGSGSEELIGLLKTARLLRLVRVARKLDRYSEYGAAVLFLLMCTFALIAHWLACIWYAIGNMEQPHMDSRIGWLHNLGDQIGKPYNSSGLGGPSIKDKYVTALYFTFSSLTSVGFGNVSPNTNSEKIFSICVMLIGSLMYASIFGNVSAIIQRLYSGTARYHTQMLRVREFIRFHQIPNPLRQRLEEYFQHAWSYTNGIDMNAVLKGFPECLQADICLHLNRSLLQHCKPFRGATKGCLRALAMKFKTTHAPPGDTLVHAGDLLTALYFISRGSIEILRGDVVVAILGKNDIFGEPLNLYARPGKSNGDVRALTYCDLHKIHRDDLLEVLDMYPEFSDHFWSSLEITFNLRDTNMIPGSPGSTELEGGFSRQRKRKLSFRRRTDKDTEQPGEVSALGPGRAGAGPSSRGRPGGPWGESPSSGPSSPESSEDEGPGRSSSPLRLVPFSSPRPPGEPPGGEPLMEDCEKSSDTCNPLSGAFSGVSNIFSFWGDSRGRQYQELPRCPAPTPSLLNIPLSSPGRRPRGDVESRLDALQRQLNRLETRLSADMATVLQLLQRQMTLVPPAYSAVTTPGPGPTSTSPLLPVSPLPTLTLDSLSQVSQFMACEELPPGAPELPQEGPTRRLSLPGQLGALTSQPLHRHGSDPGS

With `ClCC(Cl)Cl`, the Potency entry in [1], in [2], in experiment [5], in [6], in experiment [7] and in experiment [8] was “inactive” in each case. Also, the Potency entry in experiment [9], in experiment [10], in experiment [12] and in experiment [13] was “inactive” each time. Moreover, the caspase-3 activation in experiment [3] was 0.231%. Moreover, the compound was classed as inactive in experiment [4] and in experiment [14]. Also, in experiment [11], the activity change % (negative = inhibition) was 8.38%.

Regarding `O=C(O)C(Cl)Br` (stereo unspecified), the Potency entry in experiment [1], in experiment [5], in experiment [6], in experiment [7], in experiment [15] and in experiment [9] was “inactive” in each case. The Potency result in experiment [10], in experiment [16], in [17], in experiment [12] and in experiment [13] was “inactive” in each case. In addition, the call in experiment [4] and in experiment [14] was inactive. Besides, the activity change % (negative = inhibition) in experiment [11] was 7.08%. In addition, the activation in experiment [18] is 0.434%.

For `O=S(=O)(O)F`, the Potency result in experiment [1], in [2], in experiment [5], in experiment [6], in [7] and in experiment [8] was “inactive” each time. Also, the Potency entry in experiment [19], in experiment [15], in [9], in experiment [10], in experiment [16] and in experiment [20] was “inactive” throughout. Moreover, the Potency result in [17] and in experiment [13] was “inactive” throughout. Further, in experiment [3], the caspase-3 activation was 1.63%. For the same compound, the compound was called inactive in experiment [4] and in experiment [14]. In addition, the activity change % (negative = inhibition) in experiment [11] was 10%.

Take `[O-][Cl+]O`: the Potency entry in experiment [1], in experiment [5], in [6], in [7], in [8] and in [19] was “inactive” in each case. For the same compound, the Potency entry in [15], in experiment [9], in experiment [10], in experiment [16], in [20] and in experiment [17] was “inactive” in each case. The Potency entry in experiment [12] and in experiment [13] was “inactive” each time. Further, in experiment [3], the caspase-3 activation was 0.134%. Further, the compound was classed as inactive in experiment [4]. Further, the activation in experiment [18] was -0.295%.

As to `BrCC(Br)C1CCC(Br)C(Br)C1` (stereo unspecified), the caspase-3 activation in experiment [3] was 3.33%. In experiment [4], the compound was called inactive. Further, the Potency entry in experiment [5], in experiment [7], in [8], in experiment [15], in experiment [16] and in [20] was “inactive” throughout. Also, the Potency result in experiment [12] is “inactive”. Besides, the activity change % (negative = inhibition) in experiment [11] is 5.99%. For the same compound, the Potency in experiment [17] was 22.4 µM (active). For the same compound, in experiment [18], the activation was -1.21%.
